Measured values reported in PubChem BioAssay (NCI).
About 79,000 compounds went through this panel and 15% of them were active in at least one assay; those are over-represented in the sample as a whole. Rule as the data show it: active = growth inhibition above about 70%; inactive = the rest. Where a SMILES comes first, the peptide text is derived from it. [ ]: non-standard residue; d: D form. The star is where a group is joined. ξ: configuration not given here. ξF = NC(Cc1ccccc1)C(=O)O; Cbz = O=C(OCc1ccccc1)*; Aib = CC(C)(N)C(=O)O

Experiments:
[1] = NCI Yeast Anticancer Drug Screen. Data for the rad50 strain (AID 155);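 also: 0% = growth of vehicle-only cultures of the same strain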; conditions: S. cerevisiae rad50 strain growth inhibition; at 50.0 µM; active compounds read high
Procedure, shortened: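 Vehicle-treated cultures provide the reference for the growth inhibition reported for compound-exposed, repair-deficient yeast.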

[2] = NCI Yeast Anticancer Drug Screen. Data for the mec2-1 strain (AID 157); conditions: S. cerevisiae mec2-1 strain, at 50.0 µM, active compounds read high
Procedure, shortened: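 Compounds were applied to mec2-1 yeast cells. Their growth was then compared with that of vehicle-treated cultures to give growth inhibition.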

[3] = NCI Yeast Anticancer Drug Screen. Data for the sgs1 mgt1 strain (AID 161);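 also: 0% = growth of cultures given vehicle only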; conditions: S. cerevisiae sgs1 mgt1 strain, at 50.0 µM, active compounds read high
Procedure, shortened: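 Compounds are added to genetically altered yeast, and growth is compared with cultures given vehicle alone to give percent inhibition.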

[4] = NCI Yeast Anticancer Drug Screen. Data for the cln2 rad14 strain (AID 165);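 also: 0% = growth equal to vehicle treated cultures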; conditions: S. cerevisiae cln2 rad14 strain, at 50.0 µM, active compounds read high
Procedure, shortened: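 Strain: cln2 rad14 yeast, altered in cell cycle control and DNA damage repair. Read-out: growth inhibition vs vehicle.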

[5] = NCI Yeast Anticancer Drug Screen. Data for the bub3 strain (AID 167); conditions: S. cerevisiae bub3 mutant strain, at 50.0 µM, active compounds read high
Procedure, shortened: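 Mutant yeast screening strain plus compound; vehicle-treated cultures serve as the 0% inhibition reference.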

[6] = NCI Yeast Anticancer Drug Screen. Data for the mlh1 rad18 strain (AID 175); conditions: S. cerevisiae mlh1 rad18 strain growth inhibition; at 50.0 µM; active compounds read high
Procedure, shortened: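 A repair-deficient yeast strain is exposed to test compound, and growth is scored relative to vehicle-treated controls.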

Measured: growth inhibition

Cc1ccc(-n2cc(-c3ccc(Cl)cc3)c3c(NNC(=S)NCc4ccccc4)ncnc32)cc1
inactive: [1] 30.9% | [2] 35% | [3] 52.5% | [4] 32.4% | [5] 40.7% | [6] 11.1%

COc1cc(-c2cccs2)sc1-c1cccs1
inactive: [1] 10.4% | [2] -7.15% | [3] 31.4% | [4] 8.95% | [5] 19.6% | [6] 13.2%

COC(=O)NC(=O)CCC(=O)O
inactive: [1] -0.15% | [2] -2.8% | [3] 0.95% | [4] -45.3% | [5] 7% | [6] 12.8%

CC(C)(NC(=O)OCc1ccccc1)C(=O)NC(Cc1ccccc1)C(=O)O (centres undefined) (Cbz-[Aib]-[ξF]-OH)
inactive: [1] -26.6% | [2] -61% | [3] -5.7% | [4] 19.8% | [5] 11.2% | [6] -11.3%

Cc1ccc(C(=O)C[N+]2(C)CCOCC2)cc1
inactive: [1] 15.8% | [2] -7.5% | [3] 16.6% | [4] -21.9% | [5] 8.4% | [6] 20.4%

Cc1cccc(N=C2NC(=O)C(CC(=O)Nc3ccccc3Cl)S2)c1 (centres undefined)
inactive: [1] -16.8% | [2] -35.8% | [3] 12.8% | [4] 7.45% | [5] 0.95% | [6] -1.55%

CN(C)Cc1nsc(N(C)C)n1
inactive: [1] -4.9% | [2] -9.1% | [3] -34.2% | [4] -50% | [5] -19.1% | [6] -13.2%

C1CSCCSCCCSCCSCCCSCCSCCCSCCSC1
inactive: [1] 21.2% | [2] 20.9% | [3] 45.9% | [4] 13.4% | [5] 21.1% | [6] 44.6%

CCCCS/C=C\SCCCC
inactive: [1] 2.85% | [2] 7.55% | [3] -8.5% | [4] -26.4% | [5] 6.7% | [6] -1.65%

CCNCC1COc2ccccc2O1 (centres undefined)
inactive: [1] -0.3% | [2] 3% | [3] -7% | [4] -15.8% | [5] -4.8% | [6] -1%

CCOC(=O)C(NC(C)=O)C(O)c1ccccc1 (centres undefined)
inactive: [1] -8.85% | [2] -16.2% | [3] -2% | [4] -24.6% | [5] -37.4% | [6] -9.95%

CCC(C)(S)CN (centres undefined)
inactive: [1] -1.55% | [2] -2.55% | [3] -7.35% | [4] -37.5% | [5] -11.4% | [6] -1.55%

COC1OC(CO)C(OC(=O)Nc2ccccc2)C(OC(=O)Nc2ccccc2)C1O (centres undefined)
inactive: [1] -16.9% | [2] -10.7% | [3] -1.4% | [4] -38.1% | [5] 2.7% | [6] -8.15%

Cc1ccc(N=NNc2ccccc2)cc1
inactive: [1] -7.7% | [2] -8.05% | [3] -7.65% | [4] -13.9% | [5] -11.3% | [6] -7.6%

CCC(=O)Nc1cc(Cl)c(Cl)cc1C
inactive: [1] -8.7% | [2] -12.4% | [3] -13.5% | [4] -85.8% | [5] -27.2% | [6] -12%

Nc1nc(Cc2ccccc2)cc(-c2cc(Cc3ccccc3)nc(N)n2)n1
inactive: [1] 2.7% | [2] 4.7% | [3] 5.2% | [4] 1.8% | [5] -6.3% | [6] 1.7%

Nc1cc(=O)[nH]c(=S)n1-c1ccccc1
inactive: [1] -7% | [2] 2.5% | [3] -12.2% | [4] -16.1% | [5] -2.5% | [6] -9.65%

CS(=O)(=O)C(CCC(=O)C(c1ccccc1)c1ccccc1)C(=O)c1ccccc1 (centres undefined)
inactive: [1] -7.7% | [2] -11% | [3] -20.5% | [4] -39.5% | [5] -1.55% | [6] -29.2%

CC(O)C(NC(=O)c1cnc2ccccc2n1)C(=O)O (centres undefined)
inactive: [1] -8.45% | [2] -5.1% | [3] 17.8% | [4] -17.1% | [5] 15.9% | [6] -11.8%
